Experimental data from PubChem BioAssay (NCATS).
Several values for one entry are separate records, joined by “and”; a condition that tells them apart may be missing. Identical values can stand only once. Inconclusive results are not listed. Some compounds were tested as several samples or in several runs, with calls that do not always agree. Activity calls are given as the source filed them. Calls come from the whole dose curve; as a rule, active = well fitted curve in the direction sought with a large enough effect; inconclusive = small, poorly fitted or top-dose-only effect, or another doubt; inactive = no such curve, though single readings can be large; an effect the other way counts as inactive or inconclusive.

Columns and labels:
[1] = molecular target: Metallo-beta-lactamase type 2 (Klebsiella pneumoniae) (UniProt C7C422); assay: qHTS to identify inhibitors of the New Delhi Metallo-beta-lactamase (NDM): assay validation screen against the NCATS LOPAC Collection (AID 1794843);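 note: nitrocefin turnover by NDM-1 measured as 485 nm absorbance at plateau; series mostly up to about 38 µM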
How it was run: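 NDM-1 at 2 nM final in 50 mM HEPES pH 7.0 with 1 uM ZnSO4 and 0.01% Tween20 was preincubated with library compounds in DMSO. Nitrocefin (50 uM stock) was then added, and absorbance at 485 nm was read at the kinetic plateau.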

[2] = molecular target: Glutathione peroxidase 1 (Homo sapiens) (UniProt P07203); assay: Primary qHTS Assay for Inhibitors of Recombinant Selenoprotein Glutathione Peroxidase 1 (GPX1) (AID 1845191); note: nearly all actives have a fitted effect of over 65% in size
How it was run: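 10 nM GPX1 + cpd, 30 min RT; start w/ 1 mM GSH, 0.5 mM cumene hydroperoxide, 0.5 mM NADPH, 100 nM GR, 0.01% BSA; buffer 50 mM Tris-HCl pH 7.5, 2 mM EDTA, 150 mM NaCl; Fl 340/450, 0 & 15 min.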

[3] = molecular target: Phospholipid hydroperoxide glutathione peroxidase GPX4 (Homo sapiens) (UniProt P36969); assay: Primary qHTS Assay for Inhibitors of Recombinant Selenoprotein Glutathione Peroxidase 4 (GPX4) (AID 1845192); note: nearly all actives have a fitted effect of over 65% in size; note: potency is the fitted concentration of half-maximal effect
How it was run: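 NADPH consumption, followed by fluorescence at 340/450 nm between 0 and 15 min, reports GPX4 activity via coupled glutathione reductase (100 nM). Enzyme 200 nM was pre-exposed to compound 30 min; 0.5 mM cumene hydroperoxide and 1 mM GSH served as substrates.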

[4] = Quantitative High-Throughput drug screen in 47 multiple myeloma cell lines against the NCATS MIPE library collection: FR4_PLB cell viability assay (AID 1918924; note: nearly all actives have a fitted effect of over 35% in size; note: potency is the fitted concentration of half-maximal effect)
How it was run: (§1)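 Primary qHTS used for cherry-picking: cells at 500/well, library compounds for 48 h (37C, 5% CO2), luminescent ATP assay.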

[5] = Quantitative High-Throughput drug screen in 47 multiple myeloma cell lines against the NCATS MIPE library collection: Delta47_JCRB cell viability assay (AID 1918925; note: nearly all actives have a fitted effect of over 45% in size; note: potency is the fitted concentration of half-maximal effect)
How it was run: (§2)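 Luminescent ATP measurement with CellTiter-Glo gives viability, scaled between DMSO-only wells (100%) and media-only wells (0%). Cells, 500 per well, faced library compounds for 48 hours at 37C.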

[6] = Quantitative High-Throughput drug screen in 47 multiple myeloma cell lines against the NCATS MIPE library collection: EJM_DSMZ cell viability assay (AID 1918926; note: nearly all actives have a fitted effect of over 30% in size; note: potency is the fitted concentration of half-maximal effect)
How it was run: as §2

[7] = Quantitative High-Throughput drug screen in 47 multiple myeloma cell lines against the NCATS MIPE library collection: AMO1_DSMZ cell viability assay (AID 1918927; note: nearly all actives have a fitted effect of over 30% in size; note: potency is the fitted concentration of half-maximal effect)
How it was run: as §2

[8] = Quantitative High-Throughput drug screen in 47 multiple myeloma cell lines against the NCATS MIPE library collection: ARP1_JJKsccF8 cell viability assay (AID 1918928; note: nearly all actives have a fitted effect of over 40% in size; note: potency is the fitted concentration of half-maximal effect)
How it was run: (§3)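 Myeloma cells, 500 per well, were exposed to MIPE 4.0 drugs by pin transfer for 48 h at 37 °C, 5% CO2. Viability was read as ATP luminescence with CellTiter-Glo, normalised to DMSO-only (100%) and medium-only (0%) wells.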

[9] = Quantitative High-Throughput drug screen in 47 multiple myeloma cell lines against the NCATS MIPE library collection: ARD_JJKsccE7 cell viability assay (AID 1918929; note: potency is the fitted concentration of half-maximal effect)
How it was run: as §2

[10] = Quantitative High-Throughput drug screen in 47 multiple myeloma cell lines against the NCATS MIPE library collection: Karpas620_DSMZ cell viability assay (AID 1918959); note: nearly all actives have a fitted effect of over 30% in size; note: potency is the fitted concentration of half-maximal effect
How it was run: as §1

[11] = Quantitative High-Throughput drug screen in 47 multiple myeloma cell lines against the NCATS MIPE library collection: KMM1_JCRB cell viability assay (AID 1918960); note: potency is the fitted concentration of half-maximal effect; nearly all actives have a fitted effect of over 30% in size
How it was run: as §3

[12] = Quantitative High-Throughput drug screen in 47 multiple myeloma cell lines against the NCATS MIPE library collection: KHM11_PLB cell viability assay (AID 1918962); note: nearly all actives have a fitted effect of over 35% in size; note: potency is the fitted concentration of half-maximal effect
How it was run: as §1

[13] = Quantitative High-Throughput drug screen in 47 multiple myeloma cell lines against the NCATS MIPE library collection: JIM3_ECACC cell viability assay (AID 1918963; note: nearly all actives have a fitted effect of over 35% in size; note: potency is the fitted concentration of half-maximal effect)
How it was run: as §1

[14] = Quantitative High-Throughput drug screen in 47 multiple myeloma cell lines against the NCATS MIPE library collection: JIM1_ECACC cell viability assay (AID 1918964; note: potency is the fitted concentration of half-maximal effect)
How it was run: as §2

[15] = Quantitative High-Throughput drug screen in 47 multiple myeloma cell lines against the NCATS MIPE library collection: INA6_PLB cell viability assay (AID 1918965; note: nearly all actives have a fitted effect of over 55% in size; note: potency is the fitted concentration of half-maximal effect)
How it was run: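 We plated 500 myeloma cells per well, pinned in MIPE 4.0 compounds, and incubated for 48 hours at 37C. ATP was then quantified with CellTiter-Glo, with DMSO and media-only wells defining 100% and 0%.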

[16] = Quantitative High-Throughput drug screen in 47 multiple myeloma cell lines against the NCATS MIPE library collection: JJN3_DSMZ cell viability assay (AID 1918966; note: potency is the fitted concentration of half-maximal effect; nearly all actives have a fitted effect of over 50% in size)
How it was run: as §2

[17] = molecular target: Luciferin 4-monooxygenase (Photinus pyralis) (UniProt P08659); assay: Primary firefly luciferase (FLuc) qHTS assay for identification of artifact compounds. (AID 1845220); conditions: outcome: dose series up to 54.1 µM unless noted; note: series mostly up to about 54 µM; nearly all actives have a fitted effect of over 60% in size
How it was run: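 Compounds sat 15 min at room temperature with 10 uM luciferin and 10 uM ATP (pH 7.6 Tris acetate). Firefly luciferase (10 nM final) was then added, and luminescence was read 5 min later. Data normalized to no-enzyme and DMSO controls were Hill-fitted.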

[18] = Primary fluorescence-based thiol-reactive (MSTI) qHTS assay for identification of artifact compounds. (AID 1845221);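 note: series mostly up to about 54 µM; thiol-reactive compounds lower the probe fluorescence signal; nearly all actives have a fitted effect of over 65% in size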
How it was run: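 A multi-concentration qHTS design tested compounds against 4 uM MSTI, pH 7.4 phosphate-buffered saline. Plates were protected from light for 1 h at room temperature before imaging fluorescence.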

[19] = test system: Nanoluciferase (engineered Oplophorus gracilirostris luciferase); assay: Primary Nanoluciferase (NLuc) qHTS assay for identification of artifact compounds. (AID 1845222); note: series mostly up to about 54 µM
How it was run: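 Luminescence from secreted NLuc (filtered, 1:55-diluted S16 cell medium) read 5 min after Nano-Glo substrate; compounds preincubated 15 min, RT. Hill fits of inhibition normalized to DMSO and no-enzyme.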

[20] = Primary redox qHTS assay for identification of artifact compounds. (AID 1845223)
How it was run: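 Amplex Red (25 uM) and HRP (250 mU/mL) in HBSS, with compounds for 15 min, then 250 uM DTT for 30 min, room temperature, dark. Fluorescence 525/598 nm read; normalized to DMSO and 10 uM DA3003; Hill fit.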

Measured: Potency

Phospholipid hydroperoxide glutathione peroxidase GPX4 (Homo sapiens), sequence (P36969 whole entry, looked up): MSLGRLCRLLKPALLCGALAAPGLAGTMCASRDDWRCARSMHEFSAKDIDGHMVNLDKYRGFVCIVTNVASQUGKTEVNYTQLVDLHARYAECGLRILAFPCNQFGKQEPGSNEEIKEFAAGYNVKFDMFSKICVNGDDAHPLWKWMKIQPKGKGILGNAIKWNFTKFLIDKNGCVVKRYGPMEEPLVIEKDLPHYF
Metallo-beta-lactamase type 2 (Klebsiella pneumoniae), sequence (C7C422 whole entry, looked up): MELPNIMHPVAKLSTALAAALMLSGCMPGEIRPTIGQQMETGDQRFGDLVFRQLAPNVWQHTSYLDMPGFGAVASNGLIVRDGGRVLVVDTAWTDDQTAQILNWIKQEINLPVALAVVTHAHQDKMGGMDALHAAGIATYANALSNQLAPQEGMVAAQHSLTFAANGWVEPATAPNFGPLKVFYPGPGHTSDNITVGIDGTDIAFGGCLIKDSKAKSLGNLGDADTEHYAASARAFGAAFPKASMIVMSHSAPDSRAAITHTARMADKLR
Glutathione peroxidase 1 (Homo sapiens), sequence (P07203 whole entry, looked up): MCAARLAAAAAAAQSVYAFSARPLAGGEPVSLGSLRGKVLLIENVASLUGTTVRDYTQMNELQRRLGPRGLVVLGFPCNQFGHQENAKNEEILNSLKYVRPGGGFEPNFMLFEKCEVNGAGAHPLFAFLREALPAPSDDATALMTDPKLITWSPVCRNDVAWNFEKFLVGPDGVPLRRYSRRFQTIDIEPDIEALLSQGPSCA

NCCc1c[nH]c2ccc(O)cc12
inactive: [1] | [2] | [3]

COc1cc(C(O)CN)ccc1O (stereo not given)
inactive: [1] | [2]

NC(CCP(=O)(O)O)C(=O)O (stereo not given)
inactive: [1] | [2]

NC(N)=NOCCC(N)C(=O)O (stereo not given)
inactive: [1] | [2] | [3]

CN1C2CCC1CC(OC(=O)c1cc(Cl)cc(Cl)c1)C2 (stereo not given)
inactive: [1] | [2]

c1ccc2sc(C3(N4CCCCC4)CCCCC3)cc2c1
inactive: [1] | [2] | [3]

C#CCOC(=O)C1=CCCN(C)C1
inactive: [1] | [2] | [3]

O=C(O)CC[N+](=O)[O-]
inactive: [1] | [2] | [3]

NC(=O)CN1CC(O)CC1=O (stereo not given)
inactive: [1] | [2]

Clc1cnc(Oc2ccc(Oc3ncc(Cl)cc3Cl)cc2)c(Cl)c1
inactive: [1] | [2]

NCCc1c[nH]c2ccccc12
inactive: [1] | [2] | [3]

CC(=O)[C@H]1CCC2C3CC[C@H]4C[C@H](O)CC[C@]4(C)C3CC[C@@]21C (stereo not given in full)
inactive: [1] | [2] | [3]

O=C1CCCN1CC#CCN1CCCC1
inactive: [1] | [2]

NCc1cc(=O)[nH]o1
inactive: [1] | [2]

CCCN1CCC[C@H](c2cccc(O)c2)C1
inactive: [1] | [2]

CS(=N)(=O)CC[C@H](N)C(=O)O (stereo not given in full)
inactive: [1] | [2] | [3]

CNCCc1ccc(O)c(O)c1
inactive: [1] | [2] | [3]

CCCCc1ccc(C(=O)O)nc1
inactive: [1] | [2] | [3]

CN[C@@H]1C[C@@H](c2ccc(Cl)c(Cl)c2)c2ccccc21
inactive: [1] | [2] | [3]

NC1CCc2cc(O)c(O)cc2C1 (stereo not given)
inactive: [1] | [2] | [3]

c1ccc(C2(c3ccccc3)CC2C2=NCCN2)cc1 (stereo not given)
inactive: [1] | [2] | [3]

CCCN(CCC)C1CCc2ccc(O)cc2C1 (stereo not given)
inactive: [1] | [2] | [3]

CCCN1CCO[C@@H]2c3cc(O)ccc3OC[C@H]21
inactive: [1] | [2]

C=CCN1CC[C@]23CCCCC2[C@H]1Cc1ccc(O)cc13 (stereo not given in full)
inactive: [1] | [2]

C[C@@H]1O[C@H](C[N+](C)(C)C)C[C@H]1O
inactive: [1] | [2]

Cc1nccc2c1[nH]c1ccccc12
inactive: [1] | [2]

C[N+](C)(C)CC(=O)O
inactive: [1] | [2] | [3]

Cn1cnc(CCN)c1
inactive: [1] | [2]

C[C@@H](N)Cc1cnc[nH]1
inactive: [1] | [2]

CC(C)NC(C)Cc1ccc(I)cc1 (stereo not given)
inactive: [1] | [2]

NC(=NCCC[C@H](N)C(=O)O)N[N+](=O)[O-]
inactive: [1] | [2] | [3]

CC(Cc1ccc(O)cc1)NCC(O)c1cc(O)cc(O)c1 (stereo not given)
inactive: [1] | [2]

C[N+]1(C)C2CCC1CC(OC(=O)C(CO)c1ccccc1)C2 (stereo not given)
inactive: [1] | [2] | [3]

O=C(Cc1ccc(Cl)c(Cl)c1)N1CCCCC1CN1CCCC1 (stereo not given)
inactive: [1] | [2]

CC[N+]1(CCOC(=O)C(O)(c2ccccc2)c2ccccc2)CCCCC1
inactive: [2]

CC[C@@]1(O)C(=O)OCc2c1cc1n(c2=O)Cc2cc3ccccc3nc2-1
inactive and 9.04 µM (active): [3]
active: [4] 296 nM | [5] 74.3 nM | [6] 209 nM | [7] 23.5 nM | [8] 118 nM | [9] 372 nM | [10] 418 nM | [11] 105 nM | [12] 235 nM | [13] 264 nM | [14] 132 nM | [15] 20.9 nM | [16] 743 nM
inactive: [1] | [2]

S=C(NC1CCCCC1)N1CCC(c2cnc[nH]2)CC1
inactive: [1] | [2] | [3] | [17] | [18] | [19] | [20]

CC(C)(C)NC[C@H](O)c1ccc(O)cc1Cl
inactive: [2] | [3] | [17] | [18] | [19] | [20]

CC(C)[C@]12O[C@H]1[C@@H]1O[C@]13[C@]1(O[C@H]1C[C@H]1C4=C(CC[C@@]13C)C(=O)OC4)[C@@H]2O
inactive: [2] | [3] | [17] | [18] | [19] | [20]

C1CCC(NC2CCCCC2)CC1
inactive: [2] | [3]

O=C(O)C(Cl)Cl
inactive: [2]

Oc1ccc2c3c1O[C@H]1c4[nH]c5c(c4C[C@@]4(O)[C@@H](C2)N(CC2CC2)CC[C@]314)C[C@@]1(O)[C@H]2Cc3ccc(O)c4c3[C@@]1(CCN2CC1CC1)[C@H]5O4
inactive: [1] | [2] | [4] | [5] | [6] | [7] | [8] | [9] | [10] | [12] | [13] | [14] | [15]

CC(C)Oc1cccnc1N(C)C1CCN(Cc2ccccc2)CC1
inactive: [1] | [2] | [3]
